According to PubChem BioAssay (NCATS):
Inconclusive results are not listed. A number with no mark means an inactive call. Activity calls are given as the source filed them. Calls follow the shape of the dose curve; as a rule, active = well fitted cell-killing curve with a large enough effect; inconclusive = small, poorly fitted or top-dose-only effect, or effect the other way; inactive = no such curve, though single readings can be large or run the other way.

Experiment: Quantitative High-Throughput drug screen in 47 multiple myeloma cell lines against the NCATS MIPE library collection: ARD_JJKsccE7 cell viability assay (AID 1918929)
Settings: ARD myeloma cell line viability, CellTiter-Glo, 48 h; series mostly up to 45.8 µM; viability: at the top concentration
Excerpt: PI: Beverly A. Mock Ph.D.
Laboratory of Cancer Biology and Genetics,
Center for Cancer Research, National Cancer Institute,
National Institute of Health, Bethesda, Maryland
Drug resistance and disease progression are common in multiple myeloma (MM) patients, underscoring the need for new therapeutic combinations. […] We hypothesized that effective combinations would reduce MYC expression and enhance p16 activity. […] These preclinical data identify potentially useful drug combinations for evaluation in drug-resistant MM and reveal potential mechanisms of combined drug sensitivity.
Described herein is the primary MIPE qHTS used to cherrypick compounds. Validated compounds were then further tested for potential synergistic activiy.
[1] Peat TJ, Gaikwad SM, Dubois W, Gyabaah-Kessie N, Zhang S, Gorjifard S, Phyo Z, Andres M, Hughitt VK, Simpson RM, Miller MA, Girvin AT, Taylor A, Williams D, D'Antonio N, Zhang Y, Rajagopalan A, Flietner E, Wilson K, Zhang X, Shinn P, Klumpp-Thomas C, McKnight C, Itkin Z, Chen L, Kazandijian D, Zhang J, Michalowski AM, Simmons JK, Keats J, Thomas CJ, Mock BA. Drug combinations identified by high-throughput screening promote cell cycle transition and upregulate Smad pathways in myeloma. Cancer Lett. 2023 Aug 1;568:216284. doi: 10.1016/j.canlet.2023.216284. Epub 2023 Jun 24. PMID: 37356470; PMCID: PMC10408729.
SEQUENCE No. (e.g., 1, 2, 3, etc.); […] (e.g., Cells, Incubation, Reagent, etc.); VALUE and DESCRIPTION.
1; Cells; 5 uL; white, solid bottom 1536-well Greiner assay plate.
2; Compounds; 23 nL; Kalypsis pin tool (Wako USA) equipped with a 1536-well pin head to transfer to the assay plates.
3; Incubation; 48 hours; 37C incubation.
4; Reagent;5uL; CellTiter Glo (Promega).
5; Detector; 425V; Luminescence; Viewlux PerkinElmer.
NOTES (numbers refer to Sequence numbers above)
1. The cell-based screening methods employed in this study were like those previously published. Briefly, the corresponding myeloma cell lines were screened in 1,536-well plates with 500 cells, 5-uL per well for inhibition of cell viability (assessed by measuring ATP levels with CellTiterGlo).
2. NCATS MIPE 4.0 library of approved and investigational drugs were added using the Kalypsis pin tool. Wells treated with DMSO only for 100% viability and media only wells for 0% viability were used as controls.
3. The assay plates were covered and incubated for 48 hours in a 37C, 5% CO2 incubator with controlled humidity.
4. After 48 hours, CellTilter-GloTM luminescent substrate mix (Promega) reagent was added to the assay plate and plates we incubated for 5 min at room temperature.
5. Signal was measured as median relative luminescence units on a ViewLux (PerkinElmer) multiplate reader.
[1] Heske CM, Davis MI, Baumgart JT, Wilson K, Gormally MV, Chen L, Zhang X, Ceribelli M, Duveau DY, Guha R, Ferrer M, Arnaldez FI, Ji J, Tran HL, Zhang Y, Mendoza A, Helman LJ, Thomas CJ. Matrix Screen Identifies Synergistic Combination of PARP Inhibitors and Nicotinamide Phosphoribosyltransferase (NAMPT) Inhibitors in Ewing Sarcoma. Clin Cancer Res. 2017 Dec 1;23(23):7301-7311. doi: 10.1158/1078-0432.CCR-17-1121. Epub 2017 Sep 12. PMID: 28899971; PMCID: PMC6636827.
Potency is read from the fitted curve at half-maximal effect.

Row | Compound | Potency | viability
1 | COCCOc1ccc2c(c1)ncn2-c1ccc2cccc(N3CCC(N)CC3)c2n1 | 2.96 µM (active) | 
2 | COc1cc2ncnc(Nc3ccc(F)c(Cl)c3)c2cc1NC(=O)C=CCN1CCCCC1 | 9.35 µM (active) | 
3 | O=C(NC1CCNCC1)c1[nH]ncc1NC(=O)c1c(Cl)cccc1Cl | 0.743 µM (active) | 
4 | C=CCn1c(=O)c2cnc(Nc3ccc(N4CCN(C)CC4)cc3)nc2n1-c1cccc(C(C)(C)O)n1 | 0.264 µM (active) | 
5 | CN1c2cc(O)c(N=NC(N)=O)cc2CC1S(=O)(=O)O (stereo not given) | 0.0012 µM (active) | 
6 | CC[C@@H]1C(=O)N(C)c2cnc(Nc3ccc(C(=O)NC4CCC(N5CCN(CC6CC6)CC5)CC4)cc3OC)nc2N1C(C)C (stereo not given in full) | 0.0833 µM (active) | 
7 | Cc1cc(C(=O)N2CCN(c3cccc(Cl)c3)CC2)n(-c2ccccc2)n1 | 0.264 µM (active) | 
8 | Cc1cc(Nc2ncnc3ccc(-c4ccc(CNCCS(C)(=O)=O)o4)cc23)ccc1Oc1ccn2ncnc2c1 | 2.35 µM (active) | 
9 | O=C(c1cncc(Br)c1)N1CCC(N2CCCC2)CC1 |  | 126%
10 | Cc1cccc(C=NNc2cc(N3CCOCC3)nc(OCCc3ccccn3)n2)c1 | 1.05 µM (active) | 
11 | Nc1nc(NCCNc2ncc(-n3ccnc3)c(-c3ccc(Cl)cc3Cl)n2)ccc1[N+](=O)[O-] | 6.62 µM (active) | 
12 | COc1ccc(-n2nc(C(N)=O)c3c2C(=O)N(c2ccc(N4CCCCC4=O)cc2)CC3)cc1 |  | 139%
13 | CCc1c2c(nc3ccc(O)cc13)-c1cc3c(c(=O)n1C2)COC(=O)[C@]3(O)CC | 1.66 µM (active) | 
14 | Nc1cccc(-c2cc3c(Oc4cccc(O)c4)ncnc3[nH]2)c1 |  | 165%
15 | CC(C)Nc1cc(C(F)(F)F)cc2nc(NC(=O)c3cccnc3)nn12 |  | 123%
16 | CN1CCN(c2cc(C(=O)Nc3ccc4c(c3)-c3c(c(C(N)=O)nn3-c3ccc(F)cc3)CC4)c(Cl)cn2)CC1 | 16.6 µM (active) | 
17 | CCC(=C(c1ccccc1)c1ccc(OCCN(C)C)cc1)c1ccccc1 | 20.9 µM (active) | 
18 | Cc1cc(Nc2cc(NC(=O)c3c(Cl)cccc3Cl)ccn2)nc(N)n1 | 0.209 µM (active) | 
19 | NC1(Cc2ccc(Cl)cc2)CCN(c2ncnc3[nH]ccc23)CC1 | 0.935 µM (active) | 
20 | CN(C1CCc2c(c3ccccc3n2CC(=O)O)C1)S(=O)(=O)c1ccc(F)cc1 (stereo not given) | 5.26 µM (active) | 

Row | Compound | Potency | viability
21 | CC(C)(C)c1cnc(CSc2cnc(NC(=O)C3CCNCC3)s2)o1 | 0.235 µM (active) | 
22 | C#Cc1cccc(Nc2ncnc3cc(OC)c(OCCCCCCC(=O)NO)cc23)c1 | 0.0743 µM (active) | 
23 | CN(c1ncccc1CNc1nc(Nc2ccc3c(c2)CC(=O)N3)ncc1C(F)(F)F)S(C)(=O)=O | 2.64 µM (active) | 
24 | COc1ccc(OC)c(-c2nnc3ccc(-c4ccc(OC)c(O[C@@H]5CCOC5)c4)nn23)c1 | 16.6 µM (active) | 
25 | COc1cc(C(=O)N2CCC(N3CCN(C)CC3)CC2)ccc1Nc1ncc2c(n1)N(C)c1ccccc1C(=O)N2C | 1.66 µM (active) | 
26 | CC[C@@]1(O)C(=O)OCc2c1cc1n(c2=O)Cc2cc3cc(O)ccc3nc2-1 | 2.35 µM (active) | 
27 | CC1(C)CCC(c2ccc(Cl)cc2)=C(CN2CCN(c3ccc(C(=O)NS(=O)(=O)c4ccc(N[C@H](CCN5CCOCC5)CSc5ccccc5)c(S(=O)(=O)C(F)(F)F)c4)cc3)CC2)C1 | 2.64 µM (active) | 
28 | C=C1C(=CC=C2CCC[C@]3(C)[C@@H]([C@H](C)C=C[C@H](C)C(C)C)CC[C@@H]23)C[C@@H](O)C[C@@H]1O | 0.332 µM (active) | 
29 | Nc1ccccc1NC(=O)c1ccc(CNC(=O)OCc2cccnc2)cc1 | 0.935 µM (active) | 
30 | O=C(O)c1ccc2cc(-c3ccc(O)c(C45CC6CC(CC(C6)C4)C5)c3)ccc2c1 | 5.26 µM (active) | 
31 | Cc1cnc(-c2cnc(NCCNc3ccc(C#N)cn3)nc2-c2ccc(Cl)cc2Cl)[nH]1 |  | 118%
32 | Clc1cccc(-c2nnnn2Cc2cccnc2)c1Cl |  | 97%
33 | Cc1cnc(Nc2ccc(F)cc2Cl)nc1-c1c[nH]c(C(=O)N[C@H](CO)c2cccc(Cl)c2)c1 | 14.8 µM (active) | 
34 | O=C(Cc1ccc(-c2ccc(OCCN3CCOCC3)cc2)cn1)NCc1ccccc1 | 0.0166 µM (active) | 
35 | OCc1ccc(-c2ccc(-c3ccc(CO)s3)o2)s1 |  | 129%
36 | CC(C)c1noc(N2CCC(COc3ccc(-c4ccc(S(C)(=O)=O)cc4)nc3)CC2)n1 |  | 131%
37 | C[C@@H](Oc1cc(-n2cnc3ccc(CN4CCN(C)CC4)cc32)sc1C(N)=O)c1ccccc1C(F)(F)F | 0.0264 µM (active) | 
38 | NC(=O)c1c(OCc2c(F)cc(Br)cc2F)nsc1NC(=O)NCCCCN1CCCC1 |  | 142%
39 | Cc1ccc2nc(NC(=O)CSc3nc4c(c(=O)n3-c3ccccc3)SCC4)sc2c1 | 13.2 µM (active) | 
40 | O=C(C=Cc1cccc(S(=O)(=O)Nc2ccccc2)c1)NO | 1.08 µM (active) | 
